From PubChem
An excerpt weighted towards active compounds, which were near 19% of everything screened.
HT1080NT lethal = qHTS for induction of synthetic lethality in tumor cells producing 2HG: qHTS for the HT-1080-NT fibrosarcoma cell line; actives 1.6% (n = 360,000); AID 686970, 2013; HT-1080-NT fibrosarcoma viability, CellTiter-Glo ATP luminescence, 48 h; Potency, µM (titrated, usually from 46.1 µM), hits mostly cytotoxic;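 also: NT is the 2HG producing partner of a matched IDH1 knockdown line; nearly all actives have a fitted effect of over 55% in size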
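Read-out is CellTiter-Glo luminescence after 10 minutes at room temperature, following 48 hours' compound treatment of HT-1080-NT cells (750 cells/well, RPMI, 5% FBS, 37 degrees C).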
IL1B secr inh = qHTS for Inhibitors of Inflammasome Signaling: IL-1-beta AlphaLISA Primary Screen; THP-1 LPS/ATP IL-1B secretion, AlphaLISA, 16 h; active compounds read low; activity change, % at 57.5 µM; actives 4.7% (n = 360,000); in the data active = activity change below about -50%; inconclusive = mostly about -30% to -49%
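Secreted IL-1B measured by AlphaLISA bead assay after 16 h compound exposure of THP-1 cells; compounds (final up to 57.5 uM) added 1 h before LPS (250 ng/mL) and ATP (1.25 mM) stimulation; lower signal means less secretion.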
TDP1 cell noCPT = qHTS for Inhibitors of human tyrosyl-DNA phosphodiesterase 1 (TDP1): qHTS in cells in absence of CPT. actives 15% (n = 420,000). Potency, µM (series often up to 46.2 µM), most hits filed as inhibitors. DT40 Tdp1-/- hTDP1 cells, no CPT, ATP luminescence, 48 h; also: nearly all actives have a fitted effect of over 55% in size
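Readout: luminescence from CellTiter-Glo after 30 min in the dark at RT. Cells: DT40 Tdp1-/- with stable hTDP1, 400/well. Exposure: compounds alone, ≥48 hr, 37 °C.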
HT1080 IDH1KD tx = qHTS for induction of synthetic lethality in tumor cells producing 2HG: qHTS for the HT-1080-IDH1KD cell line; AID 686971, 2013; actives 2% (n = 360,000); HT-1080 IDH1 knockdown viability, ATP luminescence, 48 h; Potency, µM (titrated, usually from 46.1 µM), hits mostly cytotoxic
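Using the IDH1-knockdown HT-1080 line run in the same batch and compound series as the NT line, viability after 48 h at 37 °C was determined by CellTiter-Glo luminescence and expressed as % activity.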
DT40 TDP1 CPT = qHTS for Inhibitors of human tyrosyl-DNA phosphodiesterase 1 (TDP1): qHTS in cells in presence of CPT | Potency, µM (highest dose often 46.2 µM), hits mostly inhibitors | AID 686979, 2013 | actives 12% (n = 420,000) | chicken DT40 Tdp1-/-;hTDP1 cells + 20 nM CPT, ATP luminescence, 48 h; also: nearly all actives have a fitted effect of over 55% in size
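Chicken DT40 Tdp1-/- cells complemented with human TDP1, 400 cells/well, exposed to compounds plus 20 nM camptothecin for at least 48 h at 37 C; viability read as ATP content by CellTiter-Glo luminescence.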
A number is an active result; . = inactive; ? = inconclusive; / = no result shown; [ ] = remark or other dose. Unless noted, calls follow the shape of the dose curve; as a rule, active = well fitted curve in the direction sought with a large enough effect; inconclusive = small, poorly fitted or top-dose-only effect, or another doubt; inactive = no such curve, though single readings can be large; an effect the other way counts as inactive or inconclusive.

SMILES	HT1080NT lethal	IL1B secr inh	TDP1 cell noCPT	HT1080 IDH1KD tx	DT40 TDP1 CPT
OC1CCN(Cc2cn(Cc3ccccc3)nc2-c2cc3ccccc3o2)CC1	.	?	.	.	.
Cc1ccc2nc(-c3ccc(N4C(=O)CC(N5CCN(CCO)CC5)C4=O)cc3)sc2c1 (stereo not given)	.	?	15µM	.	?
c1ccc2c(N3CCCC3)nc(-c3ccncc3)nc2c1	.	-80	18µM	.	?
CCCc1cc(-c2[nH]ncc2-c2ccc3c(c2)OCCCO3)c(O)cc1O	.	.	?	.	?
COc1cccc(-c2nc(CS(=O)(=O)CC(=O)NCCc3cc(OC)ccc3OC)c(C)o2)c1	.	.	18µM	.	.
O=CNc1ccc(S(=O)(=O)NCc2ccccc2)cc1	.	.	.	.	.
CCCCCCCCCC(=O)N/N=C/c1ccc(C)s1	.	.	?	.	?
CCc1nc2ccc(C(=O)NCCCN(C)C)cn2c1N(C)CCCc1ccccc1	18µM	.	?	23µM	?
N#Cc1cccc(C(=O)C(=O)N2CCN(c3ccccc3)CC2)c1	.	.	.	.	.
COc1ccccc1-c1c(-c2ccc(OCC(=O)NN)cc2O)n[nH]c1C(F)(F)F	.	.	13µM	.	9.2µM
N#Cc1cccc(NC(=S)Nc2ccccc2)c1	.	.	.	.	.
CCOc1ccc(NC(=O)c2ccc3c(c2)CCN3S(=O)(=O)CC)cc1	/	/	?	/	.
CCc1oc(C(=O)O)cc1CN(CC)CC	.	.	.	.	.
Cc1nn(-c2ccccc2)c2sc(C(=O)N3CCc4ccccc4C3)cc12	.	?	23µM	?	?
NCCS(=O)(=O)O	?	.	?	.	.
CCOC(=O)Cc1c(-c2cccc(Br)c2)nc2c3ccccc3ccn12	.	.	18µM	.	?
COc1ccc2sc(-c3ccc(S(C)(=O)=O)cc3)c(C(=O)NCCc3c[nH]c4ccccc34)c2c1	.	.	16.4µM	.	20.6µM
COc1ccc(C2CC(c3cccs3)=NN2C(=O)CSc2nc(=O)n3ccc(C)cc3n2)cc1 (stereo not given)	.	?	5.8µM	.	?
COc1c(Br)cc(Br)cc1/C=N/NC(=O)c1ccncc1	.	.	?	.	?
Cc1cc(NC(=O)/C=C/C(=O)N(CC(=O)NC2CCCC2)c2cccc3ccccc23)no1	.	.	.	.	.
CCCC(=O)N1CCC1(C)C(=O)Nc1ccc(OC)c(OC)c1 (stereo not given)	?	.	.	?	.
CCOC(=O)CNC(=O)C1(NC(=O)CNC(=O)OCc2ccccc2)CCCC1	.	?	.	.	.
O=C(CN(c1ccc(Cl)c(C(F)(F)F)c1)S(=O)(=O)c1ccccc1)Nc1cccnc1	/	/	7.3µM	/	?
Cc1ccc(C(=O)N2CCC(C(=O)NCc3ccco3)CC2)cc1	.	.	.	.	.
Cc1cc(OCC(=O)NCc2cccnc2)ccc1[N+](=O)[O-]	.	.	.	.	.
SMILES	HT1080NT lethal	IL1B secr inh	TDP1 cell noCPT	HT1080 IDH1KD tx	DT40 TDP1 CPT
CCOc1ccc(C(=O)N/N=C(/C)C2C(=O)c3ccccc3C2=O)cc1	.	.	0.65µM	.	0.58µM
Cc1ccoc1C(=O)NCCNc1ccc(Cl)cc1[N+](=O)[O-]	.	-59	.	.	.
COc1ccc(CCCc2nnc(SCC(=O)Nc3ccc(F)cc3)o2)cc1C	/	/	.	/	.
Fc1ccc(N2N=C(c3cccs3)CC2c2ccccc2)cc1 (stereo not given)	.	.	?	.	.
Cc1ccc(NC(=O)CCC(=O)c2cccs2)c(O)c1	.	.	.	.	.
CCC(CC)C(=O)Nc1nc2c(s1)CC(C)CC2 (stereo not given)	/	/	18µM	/	16µM
CCOC(=O)C1CCCN(C2=NC(=O)/C(=C/c3ccc(OC)c(OC)c3)S2)C1 (stereo not given)	.	.	9.2µM	.	?
COc1ccc(NC(=O)c2cccc(-n3c(C)ccc3C)c2)c(OC)c1	.	-61	26µM	.	?
Clc1ccc(-c2nnc(-c3ccco3)nc2N2CCCCC2)cc1	.	.	21µM	.	21µM
O=C(CCCn1c(=O)[nH]c2cc(Cl)ccc2c1=O)NCCCN1CCN(c2ccc(F)cc2)CC1	.	?	21µM	.	16µM
c1ccc(-c2nc3ccccn3c2NCc2ccc3c(c2)OCO3)cc1	.	?	.	.	.
O=C(Nc1nc(-c2ccccn2)cs1)c1ccc(Cl)s1	?	.	0.92µM	4.1µM	1µM
CC(OC(=O)CCNS(=O)(=O)c1ccc(Cl)cc1)C(=O)N(C)Cc1ccccc1 (stereo not given)	.	.	?	.	?
S=c1[nH]c2ccccc2n1CCc1ccncc1	.	-61	?	.	.
COCCn1c(=O)c(-c2cccs2)nc2cnc(N3CCOCC3)nc21	/	/	.	/	.
COc1ccccc1-c1cc2nc(C)c(CCC(=O)NCc3ccc(F)cc3)c(C)n2n1	.	.	?	.	?
Cc1ccc(NS(=O)(=O)c2ccc(C(=O)N3CCN(c4ccccn4)CC3)cc2)cc1	.	.	11.6µM	.	13µM
CNc1ccc(Cl)cc1S(=O)(=O)c1ccccc1[N+](=O)[O-]	?	.	14.6µM	?	.
CC1(C)CC2CC(C)(CN2C(=O)c2cc(-c3ccc(O)cc3)on2)C1 (stereo not given)	?	-62	?	?	.
COc1cccc(-n2sc3c(c2=S)-c2cc(OC)ccc2NC3(C)C)c1	?	.	?	?	?
COc1cc(OC)c(C2SCCN2S(=O)(=O)c2ccc(F)cc2)cc1OC (stereo not given)	.	.	14.6µM	.	13µM
CC(C)c1ccc(NC(=O)c2cccc3c2C(=O)N(C2CCCCC2)C3)cc1	/	/	.	/	.
Cc1ccc(NC(=O)Nc2ccon2)cc1	.	?	.	.	.
Cc1c(C(=O)OC2CCCCCC2)[nH]c2c1C(=O)CC(c1ccc(N(C)C)cc1)C2 (stereo not given)	/	/	?	/	.
COC(=O)c1[nH]nc(C(=O)OC(C)(C)C)c1-c1ccccc1	.	.	13µM	.	16.4µM
Cc1ccc(-n2nc3c(=O)n(C(C)C(=O)NCc4ccccc4C)nc(C)c3c2C)cc1 (stereo not given)	/	/	23µM	/	?
